Hit rate of the full screen: of about 1,100 compounds, about 260 (24%) were called active.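 The calls were made as follows: active = surface receptor percent response at or below 58%, roughly 3 SD from nonfluorescent compounds; inactive = the rest.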 Not all results are given here.
Target: Beta-2 adrenergic receptor (Homo sapiens) (UniProt P07550)
Experiment: beta2AR agonists via receptor internalization, confirmation, cell-based, FAP fluorogen, flow cytometry, single point, cherry pick 1 (AID 540358)
Settings: Am2.2-beta2AR cells, at 10 µM, active compounds read low

Beta-2 adrenergic receptor (Homo sapiens), sequence (P07550 whole entry, looked up): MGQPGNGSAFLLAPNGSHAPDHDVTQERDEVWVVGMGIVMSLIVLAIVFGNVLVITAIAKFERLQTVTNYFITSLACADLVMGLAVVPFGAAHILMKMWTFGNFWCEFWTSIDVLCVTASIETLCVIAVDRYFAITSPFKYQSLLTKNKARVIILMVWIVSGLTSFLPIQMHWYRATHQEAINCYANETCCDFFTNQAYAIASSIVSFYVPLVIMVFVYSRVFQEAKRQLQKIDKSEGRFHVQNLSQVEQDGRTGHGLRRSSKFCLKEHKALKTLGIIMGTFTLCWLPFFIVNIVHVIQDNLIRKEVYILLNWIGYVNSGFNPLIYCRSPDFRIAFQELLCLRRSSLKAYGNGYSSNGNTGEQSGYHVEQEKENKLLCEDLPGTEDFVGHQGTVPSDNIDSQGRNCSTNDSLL

Row | SMILES | percent response (surface receptor)
1 | CC(Cc1ccccc1)NCCC(c1ccccc1)c1ccccc1 (stereo not drawn) | 105% (inactive)
2 | CCC(=O)c1ccc(OCC(=O)N2CCN(CC(=O)Nc3ccc(C)cc3)CC2)cc1 | 10.7% (active)
3 | O=C1NC(=O)C(CCc2ccccn2)(Cc2cccc(Cl)c2Cl)C(=O)N1c1ccc(Br)cc1 (stereo not drawn) | 91.2% (inactive)

Reference: PubChem BioAssay AID540358 (NMMLSC, 2011)
